Only some compounds are listed: those with a hit (about 4.2% of all), similar ones and a draw of the others.
RecA intein inh: inhibitors of M. tuberculosis RecA intein splicing; inhibition, % (test concentration not listed); P9WHJ3; 0.75% of 290,000 active; cell-free RecA intein splicing, fluorescence; in the data active = inhibition above about 30%
Target sequence (P9WHJ3 whole entry, looked up): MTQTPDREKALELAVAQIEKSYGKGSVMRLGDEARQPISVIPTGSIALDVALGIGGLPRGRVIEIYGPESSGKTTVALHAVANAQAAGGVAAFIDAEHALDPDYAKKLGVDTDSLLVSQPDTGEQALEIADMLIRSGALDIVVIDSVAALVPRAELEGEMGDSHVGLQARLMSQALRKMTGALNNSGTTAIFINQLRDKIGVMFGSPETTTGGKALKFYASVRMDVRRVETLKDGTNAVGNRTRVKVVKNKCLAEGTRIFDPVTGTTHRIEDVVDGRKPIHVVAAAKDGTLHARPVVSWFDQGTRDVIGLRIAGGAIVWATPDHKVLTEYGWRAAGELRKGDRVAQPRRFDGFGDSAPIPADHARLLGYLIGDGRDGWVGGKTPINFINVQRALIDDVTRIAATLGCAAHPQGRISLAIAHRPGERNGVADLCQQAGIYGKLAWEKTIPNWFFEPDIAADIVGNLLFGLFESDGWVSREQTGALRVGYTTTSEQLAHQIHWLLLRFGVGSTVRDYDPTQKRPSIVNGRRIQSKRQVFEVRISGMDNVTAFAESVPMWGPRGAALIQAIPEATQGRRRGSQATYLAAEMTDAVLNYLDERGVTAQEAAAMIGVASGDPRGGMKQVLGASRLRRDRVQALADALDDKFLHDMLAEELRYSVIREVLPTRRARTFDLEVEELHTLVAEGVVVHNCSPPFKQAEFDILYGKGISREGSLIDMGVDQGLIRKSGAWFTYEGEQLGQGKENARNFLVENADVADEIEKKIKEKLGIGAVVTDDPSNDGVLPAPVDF
GDH-TPI counter-1: GDH-TPI coupled enzyme inhibition counter-screen. 1.2% of 360,000 active. inhibition, % at 4.8 µM. GDH-TPI coupled enzyme counterscreen, NADH absorbance. AID 588335; in the data active = inhibition above about 30%
BJeLR viability: kills HRASV12-expressing BJeLR cells | BJeLR (HRASV12) viability, CellTiter-Glo ATP luminescence, 48 h | inhibition, % (test concentration not listed) | 0.17% of 300,000 active | AID 1554; in the data active = inhibition above about 50%
FBA Mtb inh: inhibits M. tuberculosis FBA enzyme; P9WQA3; purified M. tuberculosis FBA, fluorescence read-out; inhibition, % at 1 µM; AID 588726; 2.3% of 360,000 active
PrPC TRFRET: inhibitors of human cell surface prion protein PrPC. P04156. TR-FRET read-out. inhibition, % at 13.8 µM. 0.43% of 370,000 active. AID 720596; in the data active = inhibition above about 24%
Mtb FBA inh conf: confirmation of M. tuberculosis fructose-bisphosphate aldolase inhibitors. shares compounds with FBA Mtb inh. purified M. tuberculosis FBA, fluorescence read-out. inhibition, % at 1 µM. 78% of 5,600 active. AID 651616
GDH-TPI counter-2: counter-screen for M. tuberculosis FBA inhibitors: GDH-TPI coupled enzyme inhibition | shares compounds with FBA Mtb inh | GDH-TPI coupled enzyme counterscreen, fluorescence | inhibition, % at 1 µM | 81% of 5,600 active; in the data active = inhibition above about 10%
A number is an active result; . = inactive; / = no result shown; + = active, no number. Cut-off read from the data, not from the text of the source, unless noted: active = inhibition above about 27%; inactive = the rest.

SMILES	RecA intein inh	GDH-TPI counter-1	BJeLR viability	FBA Mtb inh	PrPC TRFRET	Mtb FBA inh conf	GDH-TPI counter-2
Cc1nc2ccc(C(=O)N3CCN(C(=O)C(Cl)Cl)CC3)cc2n1C1CCCC1	/	/	/	/	.	/	/
CCCCNC(=O)C[C@H]1C[C@@]2(C(=O)OC)C(=C[C@H](C3CCCC3)O[C@@H]2C)N(Cc2ccco2)C1=O	/	/	/	/	.	/	/
COC(=O)[C@]12CCCCC=C1N(Cc1ccc(OC)cc1)C(=O)[C@@H]2CC(=O)NCc1ccc(C)o1	/	/	/	/	.	/	/
O=C(O)CCCC(=O)OCCCc1cc2ccccc2c(=O)o1	/	/	/	/	.	/	/
COc1ccc(-c2cc(C(F)(F)F)c(C#N)c(SCC(=O)O)n2)cc1	/	.	.	.	.	/	/
Cc1cc2nc(C3CCN(Cc4nnnn4Cc4ccccc4)CC3)[nH]c2cc1C	.	.	.	.	.	/	/
CCOC(=O)[C@]12CCCC=C1N(CCCOC)C(=O)[C@@H]2CC(=O)N1CCCC1	/	/	/	/	.	/	/
CC(=O)Nc1ccc2c(c1)nc1n2CCN(C(C)c2ccccc2)C1 (stereo not given)	.	.	.	69.1	.	82.6	72.0
CC(C)N1CCCCC(NC(=O)c2ccc(Cl)cc2Cl)C1=O (stereo not given)	/	/	/	/	.	/	/
Cc1ccn2c(=O)c(NC(=O)c3cccs3)c(C)nc2c1	.	.	.	.	.	/	/
CC(=O)Nc1ccc(C2Nc3ccccc3C(=O)N2C2CCCCC2)cc1 (stereo not given)	.	.	.	61	.	.	.
CCO[C@H]1c2c(ccc3ccc(=O)oc23)OC(C)(C)[C@@H]1O	/	.	/	59	.	137	96
CCN1CCCC1CNC(=O)c1cc2c(-c3cccc(OC)c3)nn(C)c2s1 (stereo not given)	.	.	.	36	.	100	59
CC1(C)Oc2ccc3ccc(=O)oc3c2[C@@H](O)[C@@H]1O	/	.	/	59	.	38	27
COc1c2ccc(C(=O)NCc3cc(C(F)(F)F)cc(C(F)(F)F)c3)cc2nn1C	.	.	.	46	.	97	73
O=C(COc1ccc2c3c(c(=O)oc2c1)CCC3)N[C@@H](Cc1ccccc1)C(=O)O	.	.	.	27	.	.	.
COC(=O)c1ccc(NC(=S)NC2CC3CCC2C3)cc1 (stereo not given)	.	.	.	37	.	86	64
CCOc1ccc(NC(=O)CN(C)C(=O)c2cc(-c3ccco3)nc3ccccc23)cc1OCC	/	.	/	62	.	+	+
CCCn1c(CCC(=O)O)ccc1-c1ccc(OC)cc1	.	.	.	30	.	+	+
COC(=O)c1ccc2[nH]c(C)cc(=O)c2c1	.	.	.	34	.	95	85
N#CCC1(O)C(=O)Nc2ccccc21 (stereo not given)	/	/	/	/	.	/	/
c1ccc(-c2nnc3n2N=C(c2ccc4ccccc4c2)CS3)cc1	/	/	/	/	.	/	/
Cc1ccccc1C(=O)NC1CCCCN(Cc2ccc(Cl)cc2)C1=O (stereo not given)	/	/	/	/	.	/	/
O=C(COc1ccc([N+](=O)[O-])cc1)NCc1cccnc1	.	.	.	.	.	/	/
CCCN(CC(=O)Nc1cc(Cl)ccc1Cl)C(=O)/C=C/c1cc(OC)ccc1OC	/	.	/	39	.	+	+
SMILES	RecA intein inh	GDH-TPI counter-1	BJeLR viability	FBA Mtb inh	PrPC TRFRET	Mtb FBA inh conf	GDH-TPI counter-2
COc1ccc(C2Nc3ccccc3C(=O)N2c2ccc(C)cc2)cc1COc1ccccn1 (stereo not given)	.	.	.	34	.	+	+
N#Cc1nc(-c2ccco2)oc1NCc1cccnc1	.	.	.	.	.	/	/
COc1ccc(-c2nc3ncccn3c2Br)cc1	.	.	.	49.1	.	+	186.5
Cc1ccc2nc(N/N=C/c3ccccc3F)nc(-c3ccccc3)c2c1	.	.	.	51.6	.	.	.
Cc1ccc(OC(=O)CCS(=O)(=O)c2ccc(C)cc2)cc1	.	.	.	.	.	/	/
Cc1ccc(CSCc2nc3ccccc3[nH]2)cc1	.	.	.	.	.	/	/
O=C(c1cccn2c(=O)c3cc(Cl)ccc3nc12)N1CCC2(CC1)OCCO2	.	.	.	34.2	.	46.1	39.5
COCCN1CCn2c(nc3cc(NC(C)=O)ccc32)C1	.	.	.	29.5	.	.	.
CCOC(=O)c1c(NC(=O)C2C3C=CC(C3)C2C(=O)O)sc2c1CC(C)CC2 (stereo not given)	.	.	.	34.6	.	57.9	50.8
CC(C)(C)C(=O)OC12CCCN(C1)/C(=C/c1ccc(Cl)cc1)C2 (stereo not given)	/	/	/	/	.	/	/
Brc1ccc(-c2nc3ccccc3s2)s1	.	.	.	.	.	/	/
